According to PubChem BioAssay (NCATS):
“And” between values parts separate entries of the source, which are not always exact repeats. Equal entries are not always repeated. Inconclusive results are not listed. Values without a mark were called inactive. The source made the active and inactive calls. Calls come from the whole dose curve; as a rule, active = well fitted curve in the direction sought with a large enough effect; inconclusive = small, poorly fitted or top-dose-only effect, or another doubt; inactive = no such curve, though single readings can be large; an effect the other way counts as inactive or inconclusive.

Columns and labels:
[1] = test system: PA-1; assay: Primary qHTS to identify gynecologic anti-cancer compounds using libraries of approved drugs and bioactive compounds (AID 1345084); conditions: Gynecologic cancer cell panel viability, ATPlite luminescence, 48 h; series mostly up to 57.5 µM; note: nearly all actives have a fitted effect of over 55% in size
Procedure, shortened: (§1)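 In this quantitative HTS, cell killing is estimated from loss of ATP-dependent luciferase light. Cells see five compound concentrations over a 48 h exposure.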

[2] = test system: Tov112D; assay: as above; conditions: Gynecologic cancer cell panel viability, ATPlite luminescence, 48 h; series mostly up to 57.5 µM
Procedure, shortened: as §1

[3] = qHTS assay to identify inhibitors of the type 1 interferon - major histocompatibility complex class I in skeletal muscle: Counter screen cell viability and HiBit confirmation (AID 1347412); conditions: iHSKM muscle cells + IFN-b, HiBiT or CellTiter-Glo, 24 h; for activity change, negative = inhibition: at 45.9 µM (top of the series); for all read-outs here: nearly all actives have a fitted effect of over 60% in size
Procedure, shortened: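 CRISPR HLA-B*08:01-HiBit immortalized human myoblasts (C25cl48) stimulated with 4 ng/ml IFN-beta and compounds (12-point 1:3, top 46 uM final) for 24 h at 37 C. Duplicate plates read by HiBit lytic luminescence or CellTiter Glo ATP.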

[4] = Drug repurposing screens with cells derived from glioblastoma tumor samples (AID 1345199); conditions: GBM patient neurospheres viability, ATP luminescence, 48 h; note: nearly all actives have a fitted effect of over 40% in size
Procedure, shortened: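 Four patient lines of CD133+ GBM neurospheres were screened at several concentrations; hits were retested in those lines plus three slower-growing GBM lines, using 48-hour treatment and ATP-based viability.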

[5] = test system: SKOV3; assay: Primary qHTS to identify gynecologic anti-cancer compounds using libraries of approved drugs and bioactive compounds (AID 1345084); conditions: Gynecologic cancer cell panel viability, ATPlite luminescence, 48 h; series mostly up to 57.5 µM; note: nearly all actives have a fitted effect of over 55% in size
Procedure, shortened: as §1

[6] = test system: Tov-21-G; assay: as above; conditions: Gynecologic cancer cell panel viability, ATPlite luminescence, 48 h; series mostly up to 57.5 µM
Procedure, shortened: as §1

[7] = at 45.9 µM (top of the series), tumour line B
[8] = at 45.9 µM (top of the series), tumour line D
[9] = at 46 µM (top of the series), tumour line A
[10] = at 46.1 µM (top of the series), tumour line C
% is set by controls: 0 for no effect and ±100 for the full control effect; potency is the fitted concentration of half-maximal effect.

With `COc1ccc(F)c(F)c1C(=O)c1cnc(NC2CCN(S(C)(=O)=O)CC2)nc1N` the Potency [1] was 2.51 µM (active), the Potency [2] was 7.94 µM (active) and the Potency ([3]; HiBiT) was 1.11 µM (active). It also gave an activity change, negative = inhibition ([3]; Viability) of 14.1%.

With `CN1CCN(c2cc(C(=O)Nc3ccc4c(c3)-c3c(c(C(N)=O)nn3-c3ccc(F)cc3)CC4)c(Cl)cn2)CC1` the Potency ([3]; HiBiT) was 22.2 µM (active) and the Potency ([3]; Viability) was 27.9 µM (active).

With `CC(C)[C@H](C(=O)Nc1ccc(C(=O)NO)cc1)c1ccccc1` the Potency ([3]; HiBiT) was 1.11 µM (active) and the activity change, negative = inhibition ([3]; Viability) was -7.44%.

With `COc1c(N2C[C@@H]3CCCN[C@H]3C2)c(F)cc2c(=O)c(C(=O)O)cn(C3CC3)c12` the activity, negative = cell killing [4, 7] was 6.2% and 1.37%, the activity, negative = cell killing [4, 8] was -16.2% and 10% and the activity, negative = cell killing [4, 9] was -18.3%. For the same compound, the activity, negative = cell killing [4, 10] was 4.44% and 2.53%.

For `CC[C@H](CO)Nc1nc(NCc2ccccc2)c2ncn(C(C)C)c2n1`, the Potency ([3]; HiBiT) was 17.6 µM (active) and the activity change, negative = inhibition ([3]; Viability) was -8.22%.

For `CC(C)(C)NC(=O)[C@H]1CN(Cc2cccnc2)CCN1C[C@@H](O)C[C@@H](Cc1ccccc1)C(=O)N[C@H]1c2ccccc2C[C@H]1O`, the activity, negative = cell killing [4, 10] was 35.7% and the Potency ([4]; tumour line A) was 17.8 µM (active).

In the case of `Nc1ncnc2c1c(-c1cccc(OCc3ccccc3)c1)cn2C1CC(CN2CCCC2)C1` (stereo unspecified), the Potency [2] is reported as “inactive” and the Potency ([3]; HiBiT) is reported as 22.2 µM (active).

For `Fc1cc(-c2cccc3ncc(-c4cnn(C5CCNCC5)c4)nc23)cc(F)c1CN1CCOCC1`, the Potency [5] was 12.6 µM (active), the Potency [6] was 11.2 µM (active) and the Potency ([3]; HiBiT) was 19.8 µM (active).

In the case of `C[C@H]1C[C@@H]2[C@@H]([C@@H](O)C[C@@]3(C)[C@H]2CC[C@]3(O)C(=O)CO)[C@@]2(C)C=CC(=O)C=C12`, the activity, negative = cell killing ([4]; at 20 µM (top of the series), tumour line C) is reported as -10.7%, the activity, negative = cell killing ([4]; at 21.2 µM (top of the series), tumour line B) is reported as -18.9% and the activity, negative = cell killing ([4]; at 21.2 µM (top of the series), tumour line D) is reported as -26.6%. The activity, negative = cell killing ([4]; at 21.3 µM (top of the series), tumour line A) was -9.28%.

Work on `CC=CC1=C(C(=O)O)N2C(=O)[C@H](NC(=O)[C@H](N)c3ccc(O)cc3)[C@@H]2SC1` yielded an activity, negative = cell killing [4, 7] of -15%, an activity, negative = cell killing [4, 8] of -0.836% and an activity, negative = cell killing [4, 9] of -26.1%. The activity, negative = cell killing [4, 10] was -17.4%.

In the case of `O=C(CCCCCCC(=O)Nc1ccc([C@H]2O[C@@H](CSc3nc(-c4ccccc4)c(-c4ccccc4)o3)C[C@@H](c3ccc(CO)cc3)O2)cc1)NO`, the Potency [2] is reported as “inactive”.

For `CC1(C)CCC(c2ccc(Cl)cc2)=C(CN2CCN(c3ccc(C(=O)NS(=O)(=O)c4ccc(N[C@H](CCN5CCOCC5)CSc5ccccc5)c(S(=O)(=O)C(F)(F)F)c4)cc3)CC2)C1`, the Potency [6] was “inactive”.

For `Cc1cc(Nc2nc(N[C@@H](C)c3ccc(F)cc3)c(C#N)cc2F)n[nH]1`, the Potency [1] was 7.08 µM (active) and the Potency ([3]; HiBiT) was 2.22 µM (active).

`CC1(C)O[C@@H]2C[C@@H]3[C@H]4C[C@@H](F)C5=CC(=O)C=C[C@]5(C)[C@@]4(F)[C@@H](O)C[C@]3(C)[C@]2(C(=O)CO)O1` showed an activity, negative = cell killing [4, 7] of -7.89%, an activity, negative = cell killing [4, 8] of -1.99% and an activity, negative = cell killing [4, 9] of -7.12%. It also gave an activity, negative = cell killing [4, 10] of 2.95%.

For `CC(C)(C)c1cnc(CSc2cnc(NC(=O)C3CCNCC3)s2)o1`, the Potency ([3]; HiBiT) was 0.351 µM (active) and the activity change, negative = inhibition ([3]; Viability) was 9.32%.

With `COC(=O)C[C@](O)(CCCC(C)(C)O)C(=O)O[C@@H]1C(OC)=C[C@]23CCCN2CCc2cc4c(cc2[C@H]13)OCO4` the activity, negative = cell killing [4, 10] was -97.3%, the Potency ([4]; tumour line A) was 0.224 µM (active) and the Potency ([4]; tumour line B) was 0.316 µM (active). For the same compound, the Potency ([4]; tumour line D) was 1 µM (active), the Potency ([3]; HiBiT) was 0.279 µM (active) and the activity change, negative = inhibition ([3]; Viability) was 0.0855%.

`CC[C@@H]1C(=O)N(C)c2cnc(Nc3ccc(C(=O)NC4CCN(C)CC4)cc3OC)nc2N1C1CCCC1` showed an activity change, negative = inhibition ([3]; Viability) of -4.51%.
